Columns and labels:
Assay in all cases: DAPPL (digital affinity profiling via proximity ligation, sequencing); 10 mM Tris-HCl pH 7.5, 50 mM NaCl, 1 mM DTT, 4% glycerol, room temperature, 30 min; GST-TFs on glutathione beads, 16-mer random dsDNA library, 0.1% formaldehyde crosslink after washing; high values mean tight binding
FLI1 = molecular target: T1, FLI1 (Homo sapiens, UniProt Q01543 1-452); details: protein: recombinant; tags: N-terminal GST; dsDNA, one strand shown
T1 sequence: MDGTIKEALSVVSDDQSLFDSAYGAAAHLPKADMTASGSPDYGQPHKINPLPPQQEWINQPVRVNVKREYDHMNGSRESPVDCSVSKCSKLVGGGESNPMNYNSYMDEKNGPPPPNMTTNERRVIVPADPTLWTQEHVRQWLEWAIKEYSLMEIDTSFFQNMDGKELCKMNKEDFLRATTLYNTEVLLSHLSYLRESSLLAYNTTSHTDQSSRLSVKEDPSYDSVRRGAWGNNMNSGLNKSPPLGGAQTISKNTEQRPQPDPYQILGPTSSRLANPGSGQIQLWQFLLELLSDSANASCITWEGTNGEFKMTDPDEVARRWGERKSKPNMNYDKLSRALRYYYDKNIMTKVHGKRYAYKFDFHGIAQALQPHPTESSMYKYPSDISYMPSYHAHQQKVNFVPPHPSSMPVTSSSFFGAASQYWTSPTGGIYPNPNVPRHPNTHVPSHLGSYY
Summary of the method: (§1)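 Beads coated with glutathione captured GST-fused human transcription factors that had been expressed in yeast, and the factors were then given DNA barcodes and pooled with a tag-only sample. The pools were incubated with 200 nmole of a random double-stranded 16-mer DNA library in Tris/NaCl/DTT/glycerol buffer for 30 min at room temperature, washed, crosslinked with 0.1% formaldehyde and proximity-ligated with BsaI/T4 ligase at 37 °C for 1 h. PCR amplification and Illumina NextSeq500 sequencing came last. Binding signal is each hexamer's read frequency for a factor divided by its frequency for the tag-only sample.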

ELK1 = molecular target: T2, ELK1 (Homo sapiens, UniProt P19419 1-428); details: protein: recombinant; tags: N-terminal GST; dsDNA, one strand shown
T2 sequence: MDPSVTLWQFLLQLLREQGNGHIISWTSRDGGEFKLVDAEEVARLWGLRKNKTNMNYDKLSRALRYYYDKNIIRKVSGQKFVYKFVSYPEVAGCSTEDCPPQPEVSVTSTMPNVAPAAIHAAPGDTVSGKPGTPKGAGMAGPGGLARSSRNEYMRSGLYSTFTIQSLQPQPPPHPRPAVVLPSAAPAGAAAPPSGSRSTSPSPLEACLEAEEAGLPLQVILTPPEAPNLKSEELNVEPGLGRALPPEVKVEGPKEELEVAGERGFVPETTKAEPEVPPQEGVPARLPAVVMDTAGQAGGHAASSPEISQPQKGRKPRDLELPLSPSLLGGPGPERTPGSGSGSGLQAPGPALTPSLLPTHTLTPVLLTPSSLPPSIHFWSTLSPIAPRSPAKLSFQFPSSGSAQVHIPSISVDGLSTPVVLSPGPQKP
Summary of the method: as §1

GABPA = molecular target: T3, GABPA (Homo sapiens, UniProt Q06546 1-454); details: protein: recombinant; tags: N-terminal GST; dsDNA, one strand shown
T3 sequence: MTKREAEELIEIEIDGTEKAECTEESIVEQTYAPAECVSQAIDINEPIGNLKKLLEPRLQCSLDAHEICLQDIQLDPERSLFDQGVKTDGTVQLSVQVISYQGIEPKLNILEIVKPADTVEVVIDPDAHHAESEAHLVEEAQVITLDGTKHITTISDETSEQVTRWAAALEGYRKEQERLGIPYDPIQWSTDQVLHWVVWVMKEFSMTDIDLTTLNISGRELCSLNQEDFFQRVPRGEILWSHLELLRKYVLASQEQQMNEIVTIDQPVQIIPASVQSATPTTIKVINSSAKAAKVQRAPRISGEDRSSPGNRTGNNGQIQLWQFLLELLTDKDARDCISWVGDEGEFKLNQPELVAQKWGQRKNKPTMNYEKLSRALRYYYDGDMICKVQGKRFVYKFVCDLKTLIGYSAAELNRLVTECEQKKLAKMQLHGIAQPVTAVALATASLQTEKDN
Summary of the method: as §1

ERG = molecular target: T4, ERG (Homo sapiens, UniProt P11308 1-479); details: protein: recombinant; tags: N-terminal GST; dsDNA, one strand shown
T4 sequence: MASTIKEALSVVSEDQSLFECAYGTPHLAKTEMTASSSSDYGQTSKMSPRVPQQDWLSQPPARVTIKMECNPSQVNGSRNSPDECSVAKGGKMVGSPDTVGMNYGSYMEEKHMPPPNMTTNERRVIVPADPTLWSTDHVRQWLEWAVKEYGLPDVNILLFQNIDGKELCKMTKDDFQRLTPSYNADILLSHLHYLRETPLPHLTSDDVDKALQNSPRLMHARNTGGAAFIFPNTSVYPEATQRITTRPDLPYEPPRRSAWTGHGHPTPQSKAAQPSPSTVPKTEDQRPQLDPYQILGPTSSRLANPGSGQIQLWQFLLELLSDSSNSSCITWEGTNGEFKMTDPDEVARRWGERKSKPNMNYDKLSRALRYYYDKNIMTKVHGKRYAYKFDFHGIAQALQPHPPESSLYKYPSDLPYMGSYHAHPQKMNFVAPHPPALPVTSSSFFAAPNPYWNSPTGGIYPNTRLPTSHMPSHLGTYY
Summary of the method: as §1

ELF1 = ELF1 (Homo sapiens, UniProt P32519 1-619); details: protein: recombinant; tags: N-terminal GST; dsDNA, one strand shown
Summary of the method: as §1

EHF = molecular target: T5, EHF (Homo sapiens, UniProt Q9NZC4 1-300); details: protein: recombinant; tags: N-terminal GST; dsDNA, one strand shown
T5 sequence: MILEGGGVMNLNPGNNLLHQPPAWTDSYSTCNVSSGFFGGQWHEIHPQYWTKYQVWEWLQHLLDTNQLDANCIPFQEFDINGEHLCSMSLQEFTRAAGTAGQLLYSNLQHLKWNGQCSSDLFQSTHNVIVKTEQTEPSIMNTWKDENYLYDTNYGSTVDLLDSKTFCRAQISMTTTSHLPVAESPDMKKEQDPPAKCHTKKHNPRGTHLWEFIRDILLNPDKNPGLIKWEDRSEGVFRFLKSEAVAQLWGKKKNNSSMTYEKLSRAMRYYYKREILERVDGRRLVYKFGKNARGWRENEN
Summary of the method: as §1

SPI1 = SPI1 (Homo sapiens, UniProt P17947 1-270); details: protein: recombinant; tags: N-terminal GST; dsDNA, one strand shown
Summary of the method: as §1

SPIB = SPIB (Homo sapiens, UniProt Q01892 1-262); details: protein: recombinant; tags: N-terminal GST; dsDNA, one strand shown
Summary of the method: as §1

ELK3 = molecular target: T6, ELK3 (Homo sapiens, UniProt P41970 1-407); details: protein: recombinant; tags: N-terminal GST; dsDNA, one strand shown
T6 sequence: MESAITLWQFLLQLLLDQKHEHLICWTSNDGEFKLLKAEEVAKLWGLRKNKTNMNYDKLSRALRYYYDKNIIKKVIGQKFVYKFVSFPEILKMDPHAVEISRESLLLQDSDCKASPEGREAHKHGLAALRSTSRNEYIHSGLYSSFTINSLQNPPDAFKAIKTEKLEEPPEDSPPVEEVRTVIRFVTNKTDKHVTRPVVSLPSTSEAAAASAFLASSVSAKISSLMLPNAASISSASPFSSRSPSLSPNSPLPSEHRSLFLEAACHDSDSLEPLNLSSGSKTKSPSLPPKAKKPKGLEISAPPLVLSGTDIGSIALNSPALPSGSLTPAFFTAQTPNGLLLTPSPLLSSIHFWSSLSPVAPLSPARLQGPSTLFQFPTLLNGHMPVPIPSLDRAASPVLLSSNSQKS
Summary of the method: as §1

FEV = molecular target: T7, FEV (Homo sapiens, UniProt Q99581 1-238); details: protein: recombinant; tags: N-terminal GST; dsDNA, one strand shown
T7 sequence: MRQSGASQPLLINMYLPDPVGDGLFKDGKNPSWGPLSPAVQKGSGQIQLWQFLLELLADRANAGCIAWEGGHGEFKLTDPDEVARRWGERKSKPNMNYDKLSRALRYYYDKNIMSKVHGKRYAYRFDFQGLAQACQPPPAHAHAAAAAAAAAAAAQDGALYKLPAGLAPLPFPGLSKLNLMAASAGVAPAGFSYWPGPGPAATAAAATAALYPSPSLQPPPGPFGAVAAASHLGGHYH
Summary of the method: as §1

ETV5 = ETV5 (Homo sapiens, UniProt P41161 1-510); details: protein: recombinant; tags: N-terminal GST; dsDNA, one strand shown
Summary of the method: as §1

HSF1 = HSF1 (Homo sapiens, UniProt Q00613 1-529); details: protein: recombinant; tags: N-terminal GST; chain copies: 3; dsDNA, one strand shown
Summary of the method: as §1

SPIC = molecular target: T8, SPIC (Homo sapiens, UniProt Q8N5J4 1-248); details: protein: recombinant; tags: N-terminal GST; dsDNA, one strand shown
T8 sequence: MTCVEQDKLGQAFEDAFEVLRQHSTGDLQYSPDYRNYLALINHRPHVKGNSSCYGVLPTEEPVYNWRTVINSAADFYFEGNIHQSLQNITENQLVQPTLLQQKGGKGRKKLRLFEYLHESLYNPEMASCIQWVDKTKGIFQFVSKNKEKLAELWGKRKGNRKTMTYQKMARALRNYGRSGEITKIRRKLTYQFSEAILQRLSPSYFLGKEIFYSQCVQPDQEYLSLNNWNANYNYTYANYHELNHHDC
Summary of the method: as §1

ELF4 = ELF4 (Homo sapiens, UniProt Q99607 1-663); details: protein: recombinant; tags: N-terminal GST; dsDNA, one strand shown
Summary of the method: as §1

ELK4 = molecular target: T9, ELK4 (Homo sapiens, UniProt P28324-2 1-405); details: protein: recombinant; tags: N-terminal GST; dsDNA, one strand shown
T9 sequence: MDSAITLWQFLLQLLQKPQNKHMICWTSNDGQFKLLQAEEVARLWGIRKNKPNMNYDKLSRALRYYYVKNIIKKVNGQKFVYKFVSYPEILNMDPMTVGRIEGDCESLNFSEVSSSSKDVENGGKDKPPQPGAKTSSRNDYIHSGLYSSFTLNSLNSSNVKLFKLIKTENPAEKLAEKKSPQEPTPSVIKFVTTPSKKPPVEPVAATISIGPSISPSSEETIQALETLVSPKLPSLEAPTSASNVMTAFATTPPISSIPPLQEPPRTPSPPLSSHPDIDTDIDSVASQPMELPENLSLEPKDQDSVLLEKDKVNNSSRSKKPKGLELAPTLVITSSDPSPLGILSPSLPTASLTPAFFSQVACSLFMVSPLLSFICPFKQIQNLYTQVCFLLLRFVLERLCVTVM
Summary of the method: as §1

ETV2 = molecular target: T10, ETV2 (Homo sapiens, UniProt O00321 1-342); details: protein: recombinant; tags: N-terminal GST; dsDNA, one strand shown
T10 sequence: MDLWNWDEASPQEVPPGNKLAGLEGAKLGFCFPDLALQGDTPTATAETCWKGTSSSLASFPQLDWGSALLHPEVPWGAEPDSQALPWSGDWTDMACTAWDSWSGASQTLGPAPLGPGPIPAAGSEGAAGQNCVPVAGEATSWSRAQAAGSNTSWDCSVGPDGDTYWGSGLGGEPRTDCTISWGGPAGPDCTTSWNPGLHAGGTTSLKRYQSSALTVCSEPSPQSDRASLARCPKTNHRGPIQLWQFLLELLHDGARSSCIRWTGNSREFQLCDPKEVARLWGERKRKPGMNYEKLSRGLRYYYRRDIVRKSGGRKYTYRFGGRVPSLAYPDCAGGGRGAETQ
Summary of the method: as §1

ELF3 = molecular target: T11, ELF3 (Homo sapiens, UniProt P78545 1-371); details: protein: recombinant; tags: N-terminal GST; dsDNA, one strand shown
T11 sequence: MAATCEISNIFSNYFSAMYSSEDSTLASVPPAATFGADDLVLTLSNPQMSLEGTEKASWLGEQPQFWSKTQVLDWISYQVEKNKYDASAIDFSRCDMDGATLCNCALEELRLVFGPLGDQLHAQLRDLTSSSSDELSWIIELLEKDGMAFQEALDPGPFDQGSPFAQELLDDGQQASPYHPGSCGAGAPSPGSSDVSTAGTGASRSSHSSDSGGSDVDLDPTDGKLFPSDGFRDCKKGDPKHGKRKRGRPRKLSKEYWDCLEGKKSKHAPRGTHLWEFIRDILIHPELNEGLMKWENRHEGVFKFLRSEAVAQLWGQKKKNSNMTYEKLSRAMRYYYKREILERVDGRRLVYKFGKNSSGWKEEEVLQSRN
Summary of the method: as §1

CRX = CRX (Homo sapiens, UniProt O43186 1-299); details: protein: recombinant; tags: N-terminal GST; dsDNA, one strand shown
Summary of the method: as §1

ETV1 = ETV1 (Homo sapiens, UniProt P50549 1-477); details: protein: recombinant; tags: N-terminal GST; dsDNA, one strand shown
Summary of the method: as §1

SPIB, sequence (Q01892 whole entry): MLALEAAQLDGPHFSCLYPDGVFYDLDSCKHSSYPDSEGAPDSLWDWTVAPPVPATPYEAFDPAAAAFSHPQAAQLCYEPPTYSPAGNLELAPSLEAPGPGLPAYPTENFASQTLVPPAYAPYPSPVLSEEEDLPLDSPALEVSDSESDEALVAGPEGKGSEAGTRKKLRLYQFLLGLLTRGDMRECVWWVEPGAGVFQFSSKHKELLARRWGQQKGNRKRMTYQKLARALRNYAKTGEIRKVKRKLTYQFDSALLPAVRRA
ETV5, sequence (P41161 whole entry): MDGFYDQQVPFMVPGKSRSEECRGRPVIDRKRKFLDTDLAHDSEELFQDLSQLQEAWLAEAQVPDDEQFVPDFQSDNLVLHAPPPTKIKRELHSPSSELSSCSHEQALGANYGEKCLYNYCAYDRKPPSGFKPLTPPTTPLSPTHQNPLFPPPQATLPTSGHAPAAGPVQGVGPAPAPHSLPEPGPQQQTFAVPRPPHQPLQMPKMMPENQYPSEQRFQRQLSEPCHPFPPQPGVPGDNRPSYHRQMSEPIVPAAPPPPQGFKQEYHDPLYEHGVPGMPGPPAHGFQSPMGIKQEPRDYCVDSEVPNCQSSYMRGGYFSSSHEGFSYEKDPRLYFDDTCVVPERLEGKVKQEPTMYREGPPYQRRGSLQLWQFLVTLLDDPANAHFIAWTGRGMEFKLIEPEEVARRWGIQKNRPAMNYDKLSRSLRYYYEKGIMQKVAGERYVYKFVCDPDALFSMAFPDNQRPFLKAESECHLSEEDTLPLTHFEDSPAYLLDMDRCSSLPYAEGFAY
ELF4, sequence (Q99607 whole entry): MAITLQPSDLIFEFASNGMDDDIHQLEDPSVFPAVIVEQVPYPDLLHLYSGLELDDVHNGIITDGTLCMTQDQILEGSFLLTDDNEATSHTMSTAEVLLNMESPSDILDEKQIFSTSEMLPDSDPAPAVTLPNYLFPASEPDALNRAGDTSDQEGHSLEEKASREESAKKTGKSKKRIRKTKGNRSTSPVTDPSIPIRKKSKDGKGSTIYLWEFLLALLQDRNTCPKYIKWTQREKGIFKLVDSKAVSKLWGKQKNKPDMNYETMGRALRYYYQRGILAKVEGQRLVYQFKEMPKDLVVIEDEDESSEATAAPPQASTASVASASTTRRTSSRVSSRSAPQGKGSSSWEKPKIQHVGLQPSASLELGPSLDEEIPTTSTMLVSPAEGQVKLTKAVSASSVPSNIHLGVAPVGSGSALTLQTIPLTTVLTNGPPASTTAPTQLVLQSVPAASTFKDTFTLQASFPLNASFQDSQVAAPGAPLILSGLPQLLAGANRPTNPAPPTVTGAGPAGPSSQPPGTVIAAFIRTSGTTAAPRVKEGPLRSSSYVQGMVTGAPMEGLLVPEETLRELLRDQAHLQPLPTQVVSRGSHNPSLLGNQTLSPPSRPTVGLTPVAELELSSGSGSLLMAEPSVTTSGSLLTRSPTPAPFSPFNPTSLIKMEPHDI
CRX, sequence (O43186 whole entry): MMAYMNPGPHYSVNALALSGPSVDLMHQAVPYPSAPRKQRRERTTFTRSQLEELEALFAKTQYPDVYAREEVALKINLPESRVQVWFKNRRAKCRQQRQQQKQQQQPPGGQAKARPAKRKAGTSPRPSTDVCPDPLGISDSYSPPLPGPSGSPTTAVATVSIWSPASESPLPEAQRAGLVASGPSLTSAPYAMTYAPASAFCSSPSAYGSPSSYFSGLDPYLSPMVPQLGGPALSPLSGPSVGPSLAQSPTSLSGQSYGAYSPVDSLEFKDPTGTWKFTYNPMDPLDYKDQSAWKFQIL
HSF1, sequence (Q00613 whole entry): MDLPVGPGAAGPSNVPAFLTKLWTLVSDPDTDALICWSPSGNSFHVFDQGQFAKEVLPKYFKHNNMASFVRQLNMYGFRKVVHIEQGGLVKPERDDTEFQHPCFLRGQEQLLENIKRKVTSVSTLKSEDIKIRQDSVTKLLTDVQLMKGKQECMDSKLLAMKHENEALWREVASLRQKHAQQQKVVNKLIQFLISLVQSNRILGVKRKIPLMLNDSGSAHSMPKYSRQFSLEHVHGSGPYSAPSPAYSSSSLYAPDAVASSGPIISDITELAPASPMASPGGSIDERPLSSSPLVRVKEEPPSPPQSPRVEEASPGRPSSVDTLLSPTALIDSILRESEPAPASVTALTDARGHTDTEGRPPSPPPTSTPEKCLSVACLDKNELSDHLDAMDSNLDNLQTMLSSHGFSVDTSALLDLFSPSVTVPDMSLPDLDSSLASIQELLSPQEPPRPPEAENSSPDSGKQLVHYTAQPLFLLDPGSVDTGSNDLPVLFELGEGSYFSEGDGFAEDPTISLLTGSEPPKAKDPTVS
ELF1, sequence (P32519 whole entry): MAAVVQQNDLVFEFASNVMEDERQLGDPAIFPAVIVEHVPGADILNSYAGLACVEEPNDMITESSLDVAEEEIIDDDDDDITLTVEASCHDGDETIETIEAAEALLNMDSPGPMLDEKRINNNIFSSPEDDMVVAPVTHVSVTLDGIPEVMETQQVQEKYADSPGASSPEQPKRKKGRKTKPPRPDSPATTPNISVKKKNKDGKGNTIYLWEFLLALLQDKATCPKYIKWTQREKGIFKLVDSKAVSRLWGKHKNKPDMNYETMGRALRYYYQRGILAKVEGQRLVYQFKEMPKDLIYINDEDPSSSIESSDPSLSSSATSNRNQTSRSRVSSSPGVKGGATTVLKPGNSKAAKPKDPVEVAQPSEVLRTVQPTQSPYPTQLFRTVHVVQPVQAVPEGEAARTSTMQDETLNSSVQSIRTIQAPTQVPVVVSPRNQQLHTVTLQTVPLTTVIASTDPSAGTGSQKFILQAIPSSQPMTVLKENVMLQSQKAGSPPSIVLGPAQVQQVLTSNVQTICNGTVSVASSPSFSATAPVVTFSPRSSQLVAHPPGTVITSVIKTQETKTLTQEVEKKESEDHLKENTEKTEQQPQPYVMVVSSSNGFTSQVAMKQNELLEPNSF
ETV1, sequence (P50549 whole entry): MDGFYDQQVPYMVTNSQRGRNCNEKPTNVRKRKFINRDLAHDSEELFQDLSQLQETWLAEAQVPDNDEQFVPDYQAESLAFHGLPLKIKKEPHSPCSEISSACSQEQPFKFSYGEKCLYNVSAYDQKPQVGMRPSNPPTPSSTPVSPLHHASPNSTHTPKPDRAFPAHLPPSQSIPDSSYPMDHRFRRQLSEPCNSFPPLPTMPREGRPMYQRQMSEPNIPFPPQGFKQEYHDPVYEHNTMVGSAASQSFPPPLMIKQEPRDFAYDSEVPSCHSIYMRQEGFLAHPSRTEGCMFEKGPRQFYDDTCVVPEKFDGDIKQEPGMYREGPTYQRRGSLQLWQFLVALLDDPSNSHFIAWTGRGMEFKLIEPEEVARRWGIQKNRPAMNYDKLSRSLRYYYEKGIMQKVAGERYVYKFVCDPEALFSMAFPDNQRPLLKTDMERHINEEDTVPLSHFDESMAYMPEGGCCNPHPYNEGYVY

GTATCT
binding signal (FLI1): 1.23 fold enrichment (6-mer frequency, TF over GST control)
binding signal (ELK1): 1.19 fold enrichment (6-mer frequency, TF over GST control)
binding signal (GABPA): 1.17 fold enrichment (6-mer frequency, TF over GST control)
binding signal (ERG): 1.14 fold enrichment (6-mer frequency, TF over GST control)
binding signal (ELF1): 1.18 fold enrichment (6-mer frequency, TF over GST control)
binding signal (EHF): 1.09 fold enrichment (6-mer frequency, TF over GST control)
binding signal (SPI1): 1.1 fold enrichment (6-mer frequency, TF over GST control)
binding signal (SPIB): 1.25 fold enrichment (6-mer frequency, TF over GST control)
binding signal (ELK3): 1.09 fold enrichment (6-mer frequency, TF over GST control)
binding signal (FEV): 1.14 fold enrichment (6-mer frequency, TF over GST control)
binding signal (ETV5): 1.11 fold enrichment (6-mer frequency, TF over GST control)
binding signal (HSF1): 1.15 fold enrichment (6-mer frequency, TF over GST control)
binding signal (SPIC): 1.15 fold enrichment (6-mer frequency, TF over GST control)
binding signal (ELF4): 1.14 fold enrichment (6-mer frequency, TF over GST control)
binding signal (ELK4): 1.22 fold enrichment (6-mer frequency, TF over GST control)
binding signal (ETV2): 1.23 fold enrichment (6-mer frequency, TF over GST control)
binding signal (ELF3): 1.26 fold enrichment (6-mer frequency, TF over GST control)
binding signal (CRX): 1.02 fold enrichment (6-mer frequency, TF over GST control)
binding signal (ETV1): 1.15 fold enrichment (6-mer frequency, TF over GST control)

Source: article PMC7862700, “An all-to-all approach to the identification of sequence-specific readers for epigenetic DNA modifications on cytosine”
